Measured values: PubChem BioAssay (NCI)
This is part of a sample that, as a whole, favours compounds with a hit. Of some 83,000 tested, about 20% had one in any assay.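 Testing used 96-well plates and a 48-hour single-concentration exposure. Example: -40 means 40% of the starting cells died.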 Unmarked numbers belong to inactive results. Active and inactive are the calls of the source. Rule for the calls: active = growth percent below 10; inactive = the rest.

Tests used:
Test in all cases: NCI-60 one-dose screen, 48 h (100 = growth as untreated, 0 = no growth, -100 = all killed)
Conditions in all cases: 10 µM unless noted
SR leukemia = system: SR leukemia
RPMI-8226 leukemia = system: RPMI-8226 leukemia
OVCAR-8 ovarian = system: OVCAR-8 ovarian
OVCAR-5 ovarian = system: OVCAR-5 ovarian
OVCAR-4 ovarian = system: OVCAR-4 ovarian
SK-OV-3 ovarian = system: SK-OV-3 ovarian
IGROV1 ovarian = system: IGROV1 ovarian
OVCAR-3 ovarian = system: OVCAR-3 ovarian
HS 578T breast = system: HS 578T breast
NCI/ADR-RES ovarian = system: NCI/ADR-RES ovarian
T-47D breast = system: T-47D breast
MDA-MB-435 melanoma = system: MDA-MB-435 melanoma
SW-620 colon = system: SW-620 colon
MCF7 breast = system: MCF7 breast
HCC-2998 colon = system: HCC-2998 colon
KM12 colon = system: KM12 colon
BT-549 breast = system: BT-549 breast
HCT-116 colon = system: HCT-116 colon

SMILES	growth (SR leukemia)	growth (RPMI-8226 leukemia)	growth (OVCAR-8 ovarian)	growth (OVCAR-5 ovarian)	growth (OVCAR-4 ovarian)	growth (SK-OV-3 ovarian)	growth (IGROV1 ovarian)	growth (OVCAR-3 ovarian)	growth (HS 578T breast)	growth (NCI/ADR-RES ovarian)	growth (T-47D breast)	growth (MDA-MB-435 melanoma)	growth (SW-620 colon)	growth (MCF7 breast)	growth (HCC-2998 colon)	growth (KM12 colon)	growth (BT-549 breast)	growth (HCT-116 colon)
COc1ccc(-c2nc(SC(C)C)nc(NNC(N)=S)c2C#N)cc1	24.4%	32.7%	71.2%	66%	86.3%	73%	52.6%	18.2%	54.9%	19.6%	51.6%	-46.4% (active)	22.2%	30.7%	63.7%	39.2%	–	–
Cc1cc(NCCCCNc2ccnc3cc(Cl)ccc23)nc(Nc2ccc(C(=O)N3CCCC3)cc2)n1	-28.9% (active)	2.17% (active)	11.5%	108%	48.4%	106%	81.9%	60.6%	89.8%	94.8%	-31.2% (active)	-45% (active)	-11.8% (active)	12.7%	8.57% (active)	55.7%	–	–
O=Cc1ccc(O)c2ncccc12	-41.3% (active)	-39.8% (active)	9.03% (active)	50.3%	5.69% (active)	97.7%	4% (active)	–	41.6%	-1% (active)	22.8%	60.3%	21.5%	7.29% (active)	86.6%	69.6%	-1.72% (active)	-7.5% (active)
COc1cc2c(cc1-c1c(C)noc1C)ncc1nc(C3CCCCC3)n(C3CCC(OC(F)F)CC3)c12 (configuration not stated)	16.7%	4.9% (active)	40.5%	63.5%	40.3%	-2.64% (active)	50.9%	27.8%	–	30%	-0.67% (active)	–	58.3%	15.1%	42.7%	39.2%	51.5%	24.8%
Cc1ccc(-n2c(-c3ccccc3)c(-c3ccccc3)c3c(SCC(=O)n4[nH]c(N)cc4=O)ncnc32)cc1	103%	81.9%	83.2%	101%	96%	79.5%	79.8%	–	106%	105%	76.6%	106%	90.3%	86.7%	113%	98.1%	99%	78.2%
COc1ccc(N2CCN(c3nc(-c4cc(OC)c(OC)c(OC)c4)nc4ccccc34)CC2)cc1	42.6%	54.8%	71.1%	93.5%	88%	91.4%	97%	94.6%	65.2%	65.3%	45.4%	67.1%	85.6%	83.3%	95.1%	70%	–	–
C#CCOc1nc(C)cc(C)c1C#N	91.8%	111%	102%	95.1%	100%	101%	102%	–	101%	103%	96.2%	99.9%	96.5%	95.5%	103%	102%	106%	99.4%
CC/C=C\C/C=C\C[C@H](O)C/C=C1/C(=O)C=C[C@@H]1C/C=C\CCCC(=O)O	6.21% (active)	3.88% (active)	-4.92% (active)	65.3%	47.4%	109%	63.1%	7.83% (active)	–	31.3%	14.2%	10.1%	21.4%	–	-22% (active)	6.23% (active)	-29.3% (active)	-61.1% (active)
COc1cc(-c2nn(-c3ccccc3)cc2-c2ccnc(NCCNS(=O)(=O)c3ccc(Cl)cc3)n2)ccc1Cl	-19.4% (active)	35%	36.1%	68.8%	38.3%	22.7%	38.2%	–	58.4%	31.7%	4.68% (active)	28.2%	51.1%	18%	34.1%	20.8%	16.6%	14.3%
Oc1c(CN2CCCC2)cc(COCc2ccc(Br)cc2)c2cccnc12	3.12% (active)	1% (active)	-27% (active)	29.6%	-5.71% (active)	-17.4% (active)	-6.09% (active)	–	45.2%	-40.9% (active)	-7.63% (active)	24.1%	5.64% (active)	–	21.5%	20.6%	14.9%	1.8% (active)
N=C1C(c2nc(-c3ccc(Br)cc3)cs2)=C(O)CN1CC1CCCO1 (configuration not stated)	38.9%	48.5%	52.7%	89.2%	75%	113%	46.2%	–	89%	76.3%	95.7%	88.8%	60%	78.4%	95.1%	86.6%	106%	25.7%
CCOC(=O)c1c2ncccc2n2c(=O)n(-c3ccccc3C)nnc12	60.4%	158%	99.1%	101%	90.2%	80.7%	63.9%	–	–	93.3%	89.9%	116%	117%	77.5%	106%	119%	104%	92.6%
NC(=S)Nc1cccc(O)c1	82.4%	88.5%	94.2%	96.3%	107%	101%	98%	110%	102%	94.2%	106%	–	99.8%	98.8%	96.7%	106%	78.8%	91.6%
c1c[nH]c(CNC2CCCCC2)c1	144%	103%	102%	101%	111%	102%	107%	98.1%	102%	99.1%	105%	115%	102%	103%	109%	98.2%	–	103%
C=C1C(=O)O[C@H]2[C@H]1CC/C(COC(=O)C(=O)c1c[nH]c3ccc(OC)cc13)=C\CC[C@@]1(C)O[C@@H]21	-2.97% (active)	-35.6% (active)	-24.6% (active)	-30.6% (active)	-12% (active)	15.8%	-73% (active)	-74.6% (active)	2.01% (active)	7.22% (active)	-54.5% (active)	–	-61.4% (active)	-30.1% (active)	-81.9% (active)	-71.2% (active)	-63.7% (active)	-97.3% (active)
CN(C)c1ccc(/C=C/C(=O)c2cccc(Nc3nc(Nc4ccccc4)nc(Nc4ccccc4)n3)c2)cc1	77.4%	53.4%	81.2%	93.9%	30.7%	93.2%	69%	102%	78.9%	76.4%	81.4%	101%	103%	75.1%	64.5%	99.8%	–	83.2%
Cc1ccc2nc(NC(=O)CSc3nc(Nc4ccc([N+](=O)[O-])cc4)c(C#N)c(-c4ccccc4)n3)sc2c1	47.6%	80%	91.5%	87.5%	88.4%	98.3%	76.1%	102%	85%	95%	-58.4% (active)	107%	105%	87.1%	102%	101%	–	89.5%
